Reference: ChEMBL document CHEMBL3988442, “University of Dundee, Small-Polar-MMV Screening Library” (2021)
In all, about 48,000 compounds went through this assay and about 13,000 (27%) showed an effect of 50% or more. The list shows a part of the results.

tested on: Wolbachia pipientis; assay: Anti-Wolbachia Cell-Based Screen; type: functional; set-up: scale not given: in the data most compounds retested in dose-response had high values; conditions: 5 µM

Row | SMILES | Percent Effect
1 | Cn1ccnc1CN1CCN(CC(=O)NCc2ccccc2F)CC1 | 129%
2 | CCCc1ccc(OC23CCCN(CC2)C3)c(OC)c1 (stereo not drawn) | 112.6%
3 | CC(C)c1cc(NCC(O)c2ccccn2)n2nccc2n1 (stereo not drawn) | 16.27%
4 | Cc1ccc(NC(=O)c2cccc(N(C)C)c2)nc1 | -7.622%
5 | O=C(c1ccccn1)N1CCN(c2ccc(-n3cccc3)nn2)CC1 | 9.922%
6 | CN1C(Cn2cccn2)C[C@@H]2CN(Cc3cnn(C)c3)CC[C@@H]21 (stereo partly drawn) | 88.14%
7 | COc1c(C)cnc(CN(C)C(=O)c2ccc(C3CCCO3)s2)c1C (stereo not drawn) | -4.342%
8 | Cn1cc(Cl)cc1C(=O)N1CCC2(CCCN(CC3CCC3)C2=O)C1 (stereo not drawn) | -14.89%
9 | CC(C)Oc1ccccc1CNC(=O)N(C)CC(F)F | -6.331%
10 | Cc1noc(C2CCCN(CC(=O)N3CCc4ccccc4C3)C2)n1 (stereo not drawn) | 4.147%
11 | Cc1ccc(N(C)[C@@H]2CC[C@@H]3CN(C(=O)C4CCOCC4)C[C@@H]32)nn1 | 186.8%
12 | Cc1nnc([C@]23COC[C@H]2CN(Cc2cnn(C)c2)C3)o1.O=C(O)C(F)(F)F | -19.13%
13 | CO[C@@H]1CC[C@@H](N(C)C(=O)c2cn3cc(C)ccc3n2)[C@H]1O | 56.83%
14 | Cc1ccccc1-n1cnnc1SCC(=O)NCC1CCCO1 (stereo not drawn) | 6.164%
15 | Cc1cnn(C2CN(Cc3noc(-c4ccccc4)n3)C2)c1 | 6.311%
16 | Cc1cnn(C2CN(Cc3noc(C)n3)C2)c1 | 14.64%
17 | O=C1CC(NS(=O)(=O)N2CCOCC2)CN1Cc1ccccc1 (stereo not drawn) | 1.886%
18 | C=C(C)COc1ccccc1NC(=O)N1CCCCC1CO (stereo not drawn) | -1.415%
19 | FC(F)(F)c1cc(C2CCCN(Cc3cccnc3)C2)n[nH]1 (stereo not drawn) | 5.486%
20 | OCCOc1ccc(NCc2cccnc2)cn1 | 7.993%
21 | CCSCCC(=O)NS(=O)(=O)c1ccc2c(c1)OCCO2 | 5.287%
22 | Cc1nc(CNc2nc(-c3ccco3)nc3c2CCNCC3)n[nH]1 | 7.543%
23 | CCOc1ccnc(N2CCN(C(=O)c3ccn(C)c(=O)c3)CC2)n1 | 88.48%
24 | N#CCSCCCN1CCCN(C(=O)c2ccccc2)CC1 | 13.73%
25 | CCC1CCCCN1C(=O)c1ccc2[nH]nnc2c1 (stereo not drawn) | 1.78%
26 | COc1cccc(C(=O)NCc2ccccc2S(=O)(=O)N(C)C)c1 | 16.54%
27 | Cc1ncc(CNCC(C)O)c2cc(C(=O)c3ccc(Br)cc3)oc12.Cl (stereo not drawn) | 102.9%

Row | SMILES | Percent Effect
28 | COCCOC(=O)N1CCC(c2nccn2CC2CC2)CC1 | 0.7863%
29 | CCOCc1nc2c(c(N3CC=CC3)n1)CCN(C1CCOCC1)CC2 | -25.57%
30 | Cc1ccc(NC(=O)N(C)Cc2cnn(C)c2)cc1OCC(F)F | -4.297%
31 | COCCN(CC1CCCN(C2Cc3ccccc3C2)C1)C(=O)CSC (stereo not drawn) | -15.09%
32 | Cc1ccc2[nH]c(=O)c(CN(C)Cc3cc(C4CC4)[nH]n3)cc2c1 | -5.439%
33 | CC(C)c1nccn1CCC(=O)N1CCCCC1c1ccn[nH]1 (stereo not drawn) | 89.39%
34 | CN(C)Cc1cc(=O)n2c(n1)CN(C(=O)c1ccc[nH]1)CCC2.O=C(O)C(F)(F)F | 95.26%
35 | CN(C(=O)c1cnc(N2CCOCC2)nc1)C1Cc2ccccc2C1 | -2.733%
36 | Cc1nccn1CCC1CCCCN1Cc1ccc(O)cc1Cl (stereo not drawn) | -13.87%
37 | O=C(Cn1cc(I)cn1)N1CCc2ccccc2C1 | 13.89%
38 | CC1CN(C)c2ccccc2CN1C(=O)CSc1ccncc1 (stereo not drawn) | -15.08%
39 | N#Cc1cccnc1NCc1ccc(S(=O)(=O)NC2CC2)cc1 | -3.149%
40 | CCCc1nc(C(=O)N2C[C@H](CO)C[C@H](CN3CCOCC3)C2)cs1 | -13.1%
41 | O=C1N(CC2CCC2)CCCC12CCN(S(=O)(=O)c1cccnc1)C2 (stereo not drawn) | 16.59%
42 | CCCc1nc(CN2CCCC2Cn2cncn2)cs1 (stereo not drawn) | 0.1257%
43 | O=C(NC1CC1)c1nc(Cn2c(C(F)F)nc3ccccc32)no1 | 97.34%
44 | O=C(CCC1CCN(C(=O)c2cc[nH]c2)CC1)NCc1cccc(Cl)c1 | 14.78%
45 | Cc1ccoc1C(=O)NCC(c1ccccc1Cl)N1CCOCC1 (stereo not drawn) | -4.275%
46 | Cc1ccc(C(=O)N2Cc3c(CN4CCCCC4)nn(C)c3C2)cc1C.O=C(O)C(F)(F)F | -1.924%
47 | COc1ccc(CN2CCCn3cncc3C2)cc1Cn1cncn1 | 17.87%
48 | Cc1nc[nH]c1-c1nccn1CCN1CCOC1=O | 102.9%
49 | Cc1cccn2c(=O)cc(CN3CCCC3Cn3cccn3)nc12 (stereo not drawn) | 11.97%
50 | CCc1nc(CNc2ccc(-c3nc(C4CC4)no3)cn2)no1 | -0.6483%
51 | O=C(c1ccc(-n2cccn2)cc1Cl)N1CCCC(O)(CO)C1 (stereo not drawn) | -12.88%
52 | CCc1cnc2c(c1Nc1ccc3c(c1)OCO3)c(=O)n(C)c(=O)n2C | 105.3%
53 | Cc1oc(C(=O)O)cc1S(=O)(=O)Nc1c(F)cccc1-n1cccn1 | -6.217%
